# Assay results reported in the supplement of paper PMC4022240.
# ± gives the standard deviation.
# T1: HaloTag-ATRX ADD domain (163-292)
# T1 chain: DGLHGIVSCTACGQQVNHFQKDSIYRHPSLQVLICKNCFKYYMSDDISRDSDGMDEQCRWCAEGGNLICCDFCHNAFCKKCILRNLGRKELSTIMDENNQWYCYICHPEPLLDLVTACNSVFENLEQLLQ
# Tests used:
# Assay in all cases: peptide microarray binding signal (635 nm), min-max normalized on array (fraction of array maximum); higher = stronger binding
# Settings in all cases: peptide region: H3 1-13
# [1] = molecular target: T1, HaloTag-ATRX ADD domain (163-292)
# Protocol: (§1)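 Histone 13-mer peptides were synthesized as cellulose conjugates with a C-terminal 20-atom PEG linker and printed in triplicate on nitrocellulose. The sequence given is the unmodified backbone; PTMs (Kme1/2/3, Kac, Sph/Tph, Rme/Rme2a/Rme2s, Rcit) are listed in the label and the 'peptide modifications' condition. Slides were probed at 4 °C for 1 h with biotin-labelled (HQ)5-HaloTag reader fusions (ATRX-ADD, ING2-PHD) then streptavidin-Alexa647, or with rabbit histone antibodies then anti-rabbit Alexa647. The mean 635 nm signal of the triplicate spots was scaled 0-1 between the lowest and highest values on each array.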
# [2] = molecular target: HaloTag-ING2 PHD (mouse Ing2 200-280)
# Protocol: as §1
# [3] = molecular target: anti-H3K4me3 antibody ab8580
# Protocol: as §1
# [4] = molecular target: anti-H3K9me3 antibody ab8898
# Protocol: as §1
# [5] = peptide modifications: H3R2me2a H3K9me3, binder concentration: 1:2,000 dilution
# [6] = peptide modifications: H3R2me2a H3K9me3, binder concentration: 1:10,000 dilution
# [7] = peptide modifications: H3R2me2s H3K4me1, binder concentration: 1:2,000 dilution
# [8] = peptide modifications: H3R2me2s H3K4me1, binder concentration: 1:10,000 dilution
# [9] = peptide modifications: H3R8cit H3K9ac, binder concentration: 1:2,000 dilution
# [10] = peptide modifications: H3R8cit H3K9ac, binder concentration: 1:10,000 dilution
# [11] = peptide modifications: H3R2me2s H3K9me1, binder concentration: 1:2,000 dilution
# [12] = peptide modifications: H3R2me2s H3K9me1, binder concentration: 1:10,000 dilution
# [13] = peptide modifications: H3R2me2a H3T6ph, binder concentration: 1:2,000 dilution
# [14] = peptide modifications: H3R2me2a H3T6ph, binder concentration: 1:10,000 dilution
# [15] = peptide modifications: H3R2me2s H3K4me3, binder concentration: 1:2,000 dilution
# [16] = peptide modifications: H3R2me2s H3K4me3, binder concentration: 1:10,000 dilution
# [17] = peptide modifications: H3R8cit H3K9me1, binder concentration: 1:2,000 dilution
# [18] = peptide modifications: H3R8cit H3K9me1, binder concentration: 1:10,000 dilution
# [19] = peptide modifications: H3R2me2s H3K4me2, binder concentration: 1:2,000 dilution
# [20] = peptide modifications: H3R2me2s H3K4me2, binder concentration: 1:10,000 dilution
# [21] = peptide modifications: H3R2me2s H3K9ac, binder concentration: 1:2,000 dilution
# [22] = peptide modifications: H3R2me2s H3K9ac, binder concentration: 1:10,000 dilution
# [23] = peptide modifications: H3R2me2a H3K9me2, binder concentration: 1:2,000 dilution
# [24] = peptide modifications: H3R2me2a H3K9me2, binder concentration: 1:10,000 dilution
binder,measurement,setting,value
ARTKQTARKSTGG [H3 1-13 A Rme2a T K Q T A R Kme3 S T G G],peptide microarray binding signal,"[1]; peptide modifications: H3R2me2a H3K9me3, binder concentration: 50 nM",0.553 ± 0.21
same,peptide microarray binding signal,"[1]; peptide modifications: H3R2me2a H3K9me3, binder concentration: 500 nM",0.325 ± 0.0057
same,peptide microarray binding signal,"[2]; peptide modifications: H3R2me2a H3K9me3, binder concentration: 10 nM",0.0188 ± 0.00063
same,peptide microarray binding signal,"[2]; peptide modifications: H3R2me2a H3K9me3, binder concentration: 100 nM",0.0327 ± 0.0029
same,peptide microarray binding signal,[3]; [5],0.0294 ± 0.003
same,peptide microarray binding signal,[3]; [6],0.0254 ± 0.0048
same,peptide microarray binding signal,[4]; [5],0.328 ± 0.013
same,peptide microarray binding signal,[4]; [6],0.254 ± 0.069
ARTKQTARKSTGG [H3 1-13 A Rme2s T Kme Q T A R K S T G G],peptide microarray binding signal,"[1]; peptide modifications: H3R2me2s H3K4me1, binder concentration: 50 nM",0.00815 ± 0.00038
same,peptide microarray binding signal,"[1]; peptide modifications: H3R2me2s H3K4me1, binder concentration: 500 nM",0.0162 ± 0.0009
same,peptide microarray binding signal,"[2]; peptide modifications: H3R2me2s H3K4me1, binder concentration: 10 nM",0.00573 ± 0.00037
same,peptide microarray binding signal,"[2]; peptide modifications: H3R2me2s H3K4me1, binder concentration: 100 nM",0.0481 ± 0.011
same,peptide microarray binding signal,[3]; [7],0.0368 ± 0.009
same,peptide microarray binding signal,[3]; [8],0.0228 ± 0.00057
same,peptide microarray binding signal,[4]; [7],0.00405 ± 0.0004
same,peptide microarray binding signal,[4]; [8],0.00329 ± 0.00019
ARTKQTARKSTGG [H3 1-13 A R T K Q T A Rcit Kac S T G G],peptide microarray binding signal,"[1]; peptide modifications: H3R8cit H3K9ac, binder concentration: 50 nM",0.00718 ± 9.2e-05
same,peptide microarray binding signal,"[1]; peptide modifications: H3R8cit H3K9ac, binder concentration: 500 nM",0.0143 ± 0.00071
same,peptide microarray binding signal,"[2]; peptide modifications: H3R8cit H3K9ac, binder concentration: 10 nM",0.0183 ± 0.0039
same,peptide microarray binding signal,"[2]; peptide modifications: H3R8cit H3K9ac, binder concentration: 100 nM",0.031 ± 0.01
same,peptide microarray binding signal,[3]; [9],0.0013 ± 3.1e-05
same,peptide microarray binding signal,[3]; [10],0.002 ± 0.0002
same,peptide microarray binding signal,[4]; [9],0.00239 ± 0.00033
same,peptide microarray binding signal,[4]; [10],0.00208 ± 0.00016
ARTKQTARKSTGG [H3 1-13 A Rme2s T K Q T A R Kme S T G G],peptide microarray binding signal,"[1]; peptide modifications: H3R2me2s H3K9me1, binder concentration: 50 nM",0.0197 ± 0.00077
same,peptide microarray binding signal,"[1]; peptide modifications: H3R2me2s H3K9me1, binder concentration: 500 nM",0.03 ± 0.0016
same,peptide microarray binding signal,"[2]; peptide modifications: H3R2me2s H3K9me1, binder concentration: 10 nM",0.0236 ± 0.0023
same,peptide microarray binding signal,"[2]; peptide modifications: H3R2me2s H3K9me1, binder concentration: 100 nM",0.0288 ± 0.00047
same,peptide microarray binding signal,[3]; [11],0.0193 ± 0.003
same,peptide microarray binding signal,[3]; [12],0.0216 ± 0.0013
same,peptide microarray binding signal,[4]; [11],0.0154 ± 0.00086
same,peptide microarray binding signal,[4]; [12],0.0152 ± 0.0011
ARTKQTARKSTGG [H3 1-13 A Rme2a T K Q Tph A R K S T G G],peptide microarray binding signal,"[1]; peptide modifications: H3R2me2a H3T6ph, binder concentration: 50 nM",0.00602 ± 7.4e-05
same,peptide microarray binding signal,"[1]; peptide modifications: H3R2me2a H3T6ph, binder concentration: 500 nM",0.015 ± 0.0011
same,peptide microarray binding signal,"[2]; peptide modifications: H3R2me2a H3T6ph, binder concentration: 10 nM",0.00549 ± 0.00043
same,peptide microarray binding signal,"[2]; peptide modifications: H3R2me2a H3T6ph, binder concentration: 100 nM",0.00964 ± 0.0013
same,peptide microarray binding signal,[3]; [13],0.00198 ± 0.00026
same,peptide microarray binding signal,[3]; [14],0.0032 ± 0.00025
same,peptide microarray binding signal,[4]; [13],0.00112 ± 3.5e-05
same,peptide microarray binding signal,[4]; [14],0.000923 ± 1.9e-05
ARTKQTARKSTGG [H3 1-13 A Rme2s T Kme3 Q T A R K S T G G],peptide microarray binding signal,"[1]; peptide modifications: H3R2me2s H3K4me3, binder concentration: 50 nM",0.00893 ± 9.3e-05
same,peptide microarray binding signal,"[1]; peptide modifications: H3R2me2s H3K4me3, binder concentration: 500 nM",0.0273 ± 0.0066
same,peptide microarray binding signal,"[2]; peptide modifications: H3R2me2s H3K4me3, binder concentration: 10 nM",0.0555 ± 0.0092
same,peptide microarray binding signal,"[2]; peptide modifications: H3R2me2s H3K4me3, binder concentration: 100 nM",0.0641 ± 0.027
same,peptide microarray binding signal,[3]; [15],0.674 ± 0.053
same,peptide microarray binding signal,[3]; [16],0.326 ± 0.034
same,peptide microarray binding signal,[4]; [15],0.228 ± 0.057
same,peptide microarray binding signal,[4]; [16],0.113 ± 0.034
ARTKQTARKSTGG [H3 1-13 A R T K Q T A Rcit Kme S T G G],peptide microarray binding signal,"[1]; peptide modifications: H3R8cit H3K9me1, binder concentration: 50 nM",0.0302 ± 0.0019
same,peptide microarray binding signal,"[1]; peptide modifications: H3R8cit H3K9me1, binder concentration: 500 nM",0.0745 ± 0.02
same,peptide microarray binding signal,"[2]; peptide modifications: H3R8cit H3K9me1, binder concentration: 10 nM",0.0223 ± 0.002
same,peptide microarray binding signal,"[2]; peptide modifications: H3R8cit H3K9me1, binder concentration: 100 nM",0.0394 ± 0.013
same,peptide microarray binding signal,[3]; [17],0.00313 ± 0.00015
same,peptide microarray binding signal,[3]; [18],0.00217 ± 9.9e-05
same,peptide microarray binding signal,[4]; [17],0.00225 ± 0.00023
same,peptide microarray binding signal,[4]; [18],0.00185 ± 5.2e-05
ARTKQTARKSTG [H3 1-13 A Rme2s T Kme2 Q T A R K S T G],peptide microarray binding signal,"[1]; peptide modifications: H3R2me2s H3K4me2, binder concentration: 50 nM",0.00476 ± 0.00032
same,peptide microarray binding signal,"[1]; peptide modifications: H3R2me2s H3K4me2, binder concentration: 500 nM",0.00814 ± 0.00041
same,peptide microarray binding signal,"[2]; peptide modifications: H3R2me2s H3K4me2, binder concentration: 10 nM",0.00967 ± 0.00038
same,peptide microarray binding signal,"[2]; peptide modifications: H3R2me2s H3K4me2, binder concentration: 100 nM",0.0142 ± 0.0012
same,peptide microarray binding signal,[3]; [19],0.0186 ± 0.0024
same,peptide microarray binding signal,[3]; [20],0.01061 ± 5.4e-05
same,peptide microarray binding signal,[4]; [19],0.00287 ± 0.00041
same,peptide microarray binding signal,[4]; [20],0.00225 ± 0.00017
ARTKQTARKSTGG [H3 1-13 A Rme2s T K Q T A R Kac S T G G],peptide microarray binding signal,"[1]; peptide modifications: H3R2me2s H3K9ac, binder concentration: 50 nM",0.0127 ± 0.00045
same,peptide microarray binding signal,"[1]; peptide modifications: H3R2me2s H3K9ac, binder concentration: 500 nM",0.0427 ± 0.0013
same,peptide microarray binding signal,"[2]; peptide modifications: H3R2me2s H3K9ac, binder concentration: 10 nM",0.0451 ± 0.0015
same,peptide microarray binding signal,"[2]; peptide modifications: H3R2me2s H3K9ac, binder concentration: 100 nM",0.0681 ± 0.0061
same,peptide microarray binding signal,[3]; [21],0.0383 ± 0.0035
same,peptide microarray binding signal,[3]; [22],0.0308 ± 0.0052
same,peptide microarray binding signal,[4]; [21],0.0163 ± 0.0031
same,peptide microarray binding signal,[4]; [22],0.00836 ± 0.00038
ARTKQTARKSTGG [H3 1-13 A Rme2a T K Q T A R Kme2 S T G G],peptide microarray binding signal,"[1]; peptide modifications: H3R2me2a H3K9me2, binder concentration: 50 nM",0.169 ± 0.018
same,peptide microarray binding signal,"[1]; peptide modifications: H3R2me2a H3K9me2, binder concentration: 500 nM",0.197 ± 0.0079
same,peptide microarray binding signal,"[2]; peptide modifications: H3R2me2a H3K9me2, binder concentration: 10 nM",0.06 ± 0.00075
same,peptide microarray binding signal,"[2]; peptide modifications: H3R2me2a H3K9me2, binder concentration: 100 nM",0.0848 ± 0.012
same,peptide microarray binding signal,[3]; [23],0.0133 ± 0.0025
same,peptide microarray binding signal,[3]; [24],0.0229 ± 0.0084
same,peptide microarray binding signal,[4]; [23],0.0303 ± 0.0053
same,peptide microarray binding signal,[4]; [24],0.0191 ± 0.0015
